Experiments:
Settings in all cases: concentration: 1 μM, replicates: in singlicate; n = 1
[1] = system: CSK
[2] = system: CSNK1A1L
[3] = system: CSNK1A1
[4] = system: CSNK1D
[5] = system: CSNK1E
[6] = system: CSNK1G1
[7] = system: CSNK1G2
[8] = system: CSNK1G3
[9] = system: CSNK2A1
[10] = system: CSNK2A2
[11] = system: T1, CTK
T1 construct: gene MATK

[12] = system: DAPK1
[13] = system: DAPK2
[14] = system: DAPK3
[15] = system: T2, DCAMKL1
T2 construct: gene DCLK1

[16] = system: T3, DCAMKL2
T3 construct: gene DCLK2

[17] = system: T4, DCAMKL3
T4 construct: gene DCLK3

[18] = system: DDR1
[19] = system: DDR2
[20] = system: T5, DLK
T5 construct: gene MAP3K12
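Note: KINOMEscan kinase panel screen.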

| Compound | %Inh [1] [%] | %Inh [2] [%] | %Inh [3] [%] | %Inh [4] [%] | %Inh [5] [%] | %Inh [6] [%] | %Inh [7] [%] | %Inh [8] [%] | %Inh [9] [%] | %Inh [10] [%] | %Inh [11] [%] | %Inh [12] [%] | %Inh [13] [%] | %Inh [14] [%] | %Inh [15] [%] | %Inh [16] [%] | %Inh [17] [%] | %Inh [18] [%] | %Inh [19] [%] | %Inh [20] [%] |
| --- | --- | --- | --- | --- | --- | --- | --- | --- | --- | --- | --- | --- | --- | --- | --- | --- | --- | --- | --- | --- |
| CSc1ccc(-c2nc3n(c2-c2ccncc2)CCC3)cc1 [SKF-105561] | 0 | 5 | 5 | 6 | 7 | 0 | 0 | 1 | 8 | 0 | 21 | 29 | 0 | 0 | 3 | 0 | 21 | 75 | 60 | 0 |
| Cl.Cl.Cl.N#Cc1ccc(CCNc2nccc(-c3cccc(CN4CCNCC4)c3)n2)cc1 [GSK2137462] | 15 | 2 | 0 | 23 | 55 | 13 | 0 | 14 | 20 | 30 | 2 | 28 | 19 | 75 | 14 | 0 | 0 | 0 | 0 | 0 |
| CC(=O)c1cccc(NC(=O)NC2CCN(c3ccnc(Nc4ccc(F)cc4)n3)C2)c1 (centres unmarked) [GSK1379710] | 5 | 0 | 0 | 27 | 18 | 12 | 0 | 25 | 16 | 15 | 0 | 15 | 2 | 26 | 6 | 11 | 14 | 20 | 7 | 29 |
| COc1ccc(CSc2nnc(-c3ccc4nccn4c3)o2)cc1C(F)(F)F | 0 | 0 | 18 | 0 | 0 | 15 | 0 | 0 | 0 | 21 | 0 | 0 | 0 | 1 | 8 | 0 | 0 | 13 | 0 | 0 |
| COC(=O)c1cccc(NC(=O)NC2CCN(c3ccnc(Nc4ccc(OC)cc4)n3)C2)c1 (centres unmarked) [GSK1379746] | 0 | 0 | 0 | 21 | 35 | 0 | 0 | 26 | 0 | 0 | 0 | 0 | 0 | 0 | 8 | 0 | 0 | 11 | 46 | 35 |
| COc1ccc(Nc2nccc(-c3ccc(NC(=O)c4cc5cc(F)ccc5[nH]4)cc3)n2)cc1 [GSK1229496] | 0 | 0 | 0 | 0 | 21 | 0 | 0 | 17 | 0 | 0 | 0 | 55 | 5 | 1 | 11 | 0 | 0 | 63 | 26 | 36 |
| CNc1nc(-c2ccc3c(N)n[nH]c3c2)cc(N2C[C@@H](C(=O)Nc3ccccc3)CC[C@H]2C)n1 [GSK2298859] | 0 | 6 | 0 | 15 | 36 | 16 | 0 | 28 | 2 | 3 | 0 | 11 | 30 | 43 | 53 | 11 | 76 | 6 | 8 | 11 |
| CNCc1ccc2nc(NC(=O)c3ccc(C(C)(C)C)cc3)cn2c1 | 0 | 0 | 2 | 11 | 3 | 9 | 0 | 87 | 42 | 4 | 45 | 0 | 0 | 1 | 15 | 4 | 24 | 9 | 24 | 27 |
| Fc1ccc(-c2nc3n(c2-c2ccncc2)CCS3)cc1 [GI98581] | 0 | 30 | 84 | 95.3 | 98.2 | 14 | 17 | 32 | 10 | 6 | 0 | 0 | 0 | 0 | 0 | 21 | 30 | 54 | 54 | 26 |
| CC(=O)c1c(C)c2cnc(Nc3ccc(N4CCNCC4)cn3)nc2n(C2CCCC2)c1=O | 0 | 0 | 24 | 8 | 99.9 | 0 | 0 | 0 | 0 | 13 | 0 | 0 | 13 | 6 | 0 | 0 | 0 | 0 | 0 | 0 |
| COc1cc2ncnc(Nc3cccc(Br)c3)c2cc1OC.Cl [GI230329] | 0 | 10 | 0 | 0 | 31 | 12 | 0 | 26 | 8 | 0 | 0 | 0 | 0 | 9 | 25 | 0 | 10 | 63 | 43 | 39 |
| Fc1ccc(-c2nn3cccc(F)c3c2-c2ccncc2)cc1 [GW475620] | 0 | 30 | 69 | 94 | 96.2 | 16 | 2 | 24 | 11 | 9 | 0 | 0 | 0 | 5 | 0 | 0 | 10 | 47 | 39 | 15 |
| CN1c2ccc(-c3ccc(C(N)=O)cc3)cc2-c2[nH]ncc2S1(=O)=O | 0 | 0 | 3 | 1 | 1 | 0 | 0 | 0 | 0 | 1 | 0 | 54 | 18 | 26 | 7 | 0 | 0 | 0 | 28 | 0 |
| O=C(Nc1n[nH]c2nc(-c3cccs3)c(Br)cc12)C1CC1 [SB-735297] | 12 | 6 | 0 | 0 | 0 | 0 | 0 | 17 | 26 | 51 | 13 | 0 | 0 | 0 | 0 | 0 | 0 | 0 | 0 | 0 |
| CC(=O)c1c(C)c2cnc(Nc3ccn(C)n3)nc2n(C2CCCC2)c1=O | 1 | 0 | 3 | 0 | 0 | 0 | 0 | 16 | 56 | 50 | 0 | 0 | 0 | 3 | 0 | 100 | 0 | 0 | 0 | 64 |
| O=c1cc(N2CCOCC2)nc2n(Cc3ccccc3F)ccn12 [GSK2297428] | 0 | 0 | 28 | 25 | 33 | 9 | 0 | 28 | 0 | 0 | 0 | 0 | 0 | 13 | 57 | 0 | 3 | 10 | 0 | 0 |
| Cc1ccc(-c2nc(Nc3ccncc3)c3ccccc3n2)s1 [GSK189015] | 0 | 13 | 24 | 33 | 22 | 14 | 12 | 35 | 27 | 30 | 8 | 11 | 0 | 10 | 17 | 30 | 15 | 61 | 2 | 0 |
| O=c1cc(N2CCOCC2)nc2n(Cc3cccc(Cl)c3Cl)c3ccccc3n12 [GSK2299009] | 21 | 11 | 0 | 19 | 41 | 8 | 0 | 17 | 11 | 31 | 0 | 13 | 0 | 11 | 12 | 7 | 10 | 22 | 0 | 0 |
| Cn1cnc2c(N)ncnc21 [SKF-97623] | 0 | 22 | 1 | 0 | 8 | 0 | 70 | 0 | 0 | 0 | 0 | 100 | 0 | 0 | 0 | 0 | 11 | 0 | 30 | 6 |

Reference: paper PMC5540273 (PLoS ONE, 2017)
